Our source for the growth values is PubChem BioAssay (NCI).

Holding throughout (assay): NCI-60 one-dose screen, 48 h (100 = growth as untreated, 0 = no growth, -100 = all killed)
What all share (settings): 10 µM

Assay [1] concerns HCT-15 colon.
The test system of assay [2] is HT29 colon.
For assay [3], the system named is SNB-75 CNS.
The test system of assay [4] is SNB-19 CNS.
The subject of assay [5] is SK-MEL-5 melanoma.
The subject of assay [6] is UACC-62 melanoma.
Assay [7] relates to SK-MEL-28 melanoma.
For assay [8], the system named is PC-3 prostate.
Assay [9] has as its system LOX IMVI melanoma.
For assay [10], the system named is U251 CNS.

Each structure is given as a SMILES string. The panel holds about 83,000 compounds, 20% with a hit somewhere; the sample as a whole holds those more often.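 Method: cells in 96-well plates; compound added at one concentration; 48 h incubation; percent growth measured; values under 10 scored active.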 A number with no mark means an inactive call. The source made the active and inactive calls.

With `N=C1S/C(=C/c2ccc(-c3ccc4c(c3)C(=O)NC4=O)o2)C(=O)N1c1ccc(Br)cc1`, the growth is 47.1% in [1]; 21.9% in assay [2]; -3.31% (active) in [3]; 106% in assay [4]; 65.5% in [5]; 31.8% in assay [6]. In [7], the growth is -19.1% (active).

`COc1ccc(-c2nn(-c3cccc(Cl)c3)cc2-c2cc(-c3ccccc3)[nH]c(=O)c2C#N)cc1`: the growth in assay [1] is 63.8%; in assay [2], 55.6%; in assay [3], 38.4%; in assay [4] it was 45.2%; in assay [8], 71.6%; in assay [5], 39.9%. Further, the growth was 35% in [6], 55.6% in assay [9] and 71% in assay [7].

As to `Cc1ccc(C(=O)C2C(=O)C3CCC2C3)cc1` (centres undefined), the growth in assay [1] is 106%; in assay [2], 108%; in [3], 93.7%; in [4] it was 95.7%; in assay [8], 94.2%; in assay [5] it was 102%. Moreover, the growth in assay [6] was 98.9%; in assay [7], 99.6%.

Regarding `COc1ccc(-c2nn(-c3cccc(Cl)c3)cc2-c2c(C#N)c(N)n(N)c(=O)c2C#N)cc1`, the growth in assay [1] is 94.9%; in [2], 66.3%; in assay [3], 48.6%; in [4] it was 64%; in assay [8] it was 54%; in assay [5], 81.9%. Moreover, the values for the growth in assay [6], in [9] and in assay [7] were 75.8%, 29.5% and 91.6%, respectively.

Consider `CNC(=O)c1cn2c3c(c(N4CCN(C)CC4)c(F)cc3c1=O)OC[C@@H]2C`, for which the growth in assay [1] was 102%; in [2], 96.2%; in assay [3], 84.1%; in assay [10] it was 99.5%; in assay [8] it was 96.2%; in [5], 101%. For the same molecule, the growth is 103% in assay [6], 94.8% in [9] and 108% in assay [7].

With `CSc1ccc(-c2cc(-c3ccc(NC(=O)CCCN4CCCC4)cc3)nc(-c3ccc(NC(=O)CCCN4CCCC4)cc3)c2)cc1`, the growth in assay [1] is 88.6%; in assay [2], 21.9%; in [3], 45.2%; in [4], 49.2%; in assay [5], 91.8%; in assay [6], 93.4%. In assay [7], the growth was 94.7%.

In the case of `CC(=O)Nc1cc2c(cc1Cl)Cc1cc(Cl)ccc1-2`, the growth in assay [1] was 85.9%; in [2], 99.4%; in [3] it was 64.1%; in assay [10] it was 89.1%; in assay [8], 86.1%; in assay [5], 86.6%. Further, the growth in assay [9] is 89.7%; in assay [7] it was 104%.

In the case of `COc1ccc(-c2nc(-c3nc4ccc(C)cc4[nH]3)cc3c2[nH]c2ccccc23)cc1`, the growth in assay [1] was 29.7%; in assay [2] it was 30%; in assay [4], 84.1%; in assay [10], 34.8%; in [8], 43.8%; in [5], 35.6%. The growth in assay [6] was 21%; in assay [9] it was 25.8%; in assay [7], 71.7%.

For the molecule `Nc1nc(N)c(N)c(Nc2ccc(CCO)cc2)n1`, the growth in assay [1] was 115%; in assay [2] it was 104%; in assay [4], 124%; in [10], 96.6%; in assay [8], 96.8%; in assay [5], 99.4%. Also, the growth in assay [6] was 97.5%; in [9], 97.2%; in assay [7], 113%.

For the molecule `O=C(N/N=C/c1cc([N+](=O)[O-])ccc1O)c1cccc2ccccc12`, the growth is 22.5% in assay [1]; 65.9% in assay [2]; 53% in [4]; 29.8% in assay [10]; 41.4% in assay [8]; 39.1% in assay [5]. Besides, the growth is 9.83% (active) in assay [6], 9.69% (active) in [9] and 50% in [7].

`Cn1cnc([N+](=O)[O-])c1/C=C1\Oc2ccc(Br)cc2C1=O`: the growth in assay [1] was 70.4%; in assay [2], 83.8%; in assay [4], 90.1%; in [10], 101%; in assay [8], 81.5%; in [5] it was 91.2%. The values for the growth in [6], in assay [9] and in assay [7] were 96.6%, 72.8% and 97.4%, respectively.

For the molecule `COc1ccc(CCN2CCC(Nc3nc4ccccc4n3Cc3ccc(F)cc3)CC2)cc1`, the growth in [1] was -23% (active); in [2], -53.6% (active); in assay [4] it was 40.6%; in [10], -70.9% (active); in assay [8], 29.4%; in [5], -100% (active). The growth in [6] was -85.6% (active); in assay [9] it was -87.9% (active); in [7], -76.7% (active).

Regarding `COc1ccc(-c2cc(-c3ccc(Cl)cc3)nc(SCCCCCCC(=O)NO)n2)cc1OC`, the growth was 30.5% in [1]; 46.7% in assay [2]; 60.6% in assay [4]; 59.8% in assay [10]; 58.6% in assay [8]; 1.04% (active) in [5]. Further, the values for the growth in [6], in [9] and in [7] were 28.1%, 0.604% (active) and 72.9%, respectively.

Consider `COC(=O)c1c[nH]c2cc(OC(C)C)c(OC(C)C)cc2c1=O`, for which the growth was 101% in assay [1]; 95.6% in assay [2]; 105% in [4]; 6.2% (active) in assay [10]; 93.1% in [8]; 98.3% in assay [5]. In addition, the growth in assay [6] is 106%; in assay [9] it was 95.9%; in assay [7], 117%.

Regarding `O=C(O)Cc1ccc(O)c(O)c1`, the growth in assay [1] was 96.4%; in assay [2], 115%; in [3], 68.8%; in [10], 109%; in assay [8] it was 106%; in [5] it was 94.1%. For the same molecule, the values for the growth in [6], in [9] and in assay [7] were 105%, 107% and 103%, respectively.
